For assay [1], the target named is PEG-3 (UniProt Q6IN02). Briefly: inhibition of PEG-3 promoter-driven reporter – cell-based, HeLa, luciferase, CREF/GAPDH counter-screen panel, dose response (AID 624167). To be noted: CREF/GAPDH counter-screens; HeLa PEG-Prom luciferase reporter, overnight, run 1, dose range 1, at 100 µM (top of the series) unless noted. For orientation: The purpose of a counterscreen is to sort out artefacts and off-target activity.

Assay [2] deals with PEG-3 (UniProt Q6IN02). The description is as above. To be noted: CREF/GAPDH counter-screens; HeLa PEG-Prom luciferase reporter, overnight, run 2, dose range 1, at 100 µM (top of the series) unless noted.
The test system of assay [3] is Rat fibroblasts (CREF). The assay is described as above. To be noted: CREF/GAPDH counter-screens; run 1, dose range 1, at 100 µM (top of the series).
For assay [4], the system named is Rat fibroblasts (CREF). The description is as above. To be noted: CREF/GAPDH counter-screens; run 2, dose range 1, at 100 µM (top of the series).
Assay [5] deals with Tumor necrosis factor receptor superfamily member 10B (Homo sapiens) (UniProt O14763). In words: viability loss of caspase-8 NB7 cells with TRAIL – with/without TRAIL, luminescence panel, confirmation (AID 651596). To be noted: NB7 neuroblastoma + caspase-8, TRAIL sensitization, NB7 Caspase-8, with TRAIL, mean of runs, at 10 µM, stronger effect = higher value.
Sequence of Tumor necrosis factor receptor superfamily member 10B (Homo sapiens) (O14763 whole entry, looked up): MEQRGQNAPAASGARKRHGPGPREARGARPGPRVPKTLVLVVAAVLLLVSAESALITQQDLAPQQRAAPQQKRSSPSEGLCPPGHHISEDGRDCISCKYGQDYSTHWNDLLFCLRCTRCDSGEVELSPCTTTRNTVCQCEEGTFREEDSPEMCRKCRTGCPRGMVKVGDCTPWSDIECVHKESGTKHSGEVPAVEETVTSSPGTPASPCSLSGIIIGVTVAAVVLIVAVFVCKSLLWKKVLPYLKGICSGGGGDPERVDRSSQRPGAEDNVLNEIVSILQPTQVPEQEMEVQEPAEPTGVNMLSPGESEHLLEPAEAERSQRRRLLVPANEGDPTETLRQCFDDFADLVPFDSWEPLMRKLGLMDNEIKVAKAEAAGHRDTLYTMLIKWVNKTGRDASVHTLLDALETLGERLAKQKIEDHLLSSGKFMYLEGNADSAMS
Assay in assay [6]: as above
To be noted: NB7 neuroblastoma + caspase-8, without TRAIL, NB7 Caspase-8, without TRAIL, mean of runs, at 10 µM.

Assay [7] in a line: NFkB reporter suppression in cystic fibrosis bronchial cells – cell-based, uHTS hits, panel, cytotoxicity readout, dose response (AID 624344). To be noted: CF bronchial epithelial cells, PAF-induced NFkB reporter inhibition, with PAF, run 1; at 79 µM (top of the series) unless noted.
Assay in assay [8]: as above
To be noted: CF bronchial epithelial cells, PAF-induced NFkB reporter inhibition, with PAF, run 2; at 79 µM (top of the series) unless noted.

Sequence of PEG-3 (Q6IN02 whole entry, looked up): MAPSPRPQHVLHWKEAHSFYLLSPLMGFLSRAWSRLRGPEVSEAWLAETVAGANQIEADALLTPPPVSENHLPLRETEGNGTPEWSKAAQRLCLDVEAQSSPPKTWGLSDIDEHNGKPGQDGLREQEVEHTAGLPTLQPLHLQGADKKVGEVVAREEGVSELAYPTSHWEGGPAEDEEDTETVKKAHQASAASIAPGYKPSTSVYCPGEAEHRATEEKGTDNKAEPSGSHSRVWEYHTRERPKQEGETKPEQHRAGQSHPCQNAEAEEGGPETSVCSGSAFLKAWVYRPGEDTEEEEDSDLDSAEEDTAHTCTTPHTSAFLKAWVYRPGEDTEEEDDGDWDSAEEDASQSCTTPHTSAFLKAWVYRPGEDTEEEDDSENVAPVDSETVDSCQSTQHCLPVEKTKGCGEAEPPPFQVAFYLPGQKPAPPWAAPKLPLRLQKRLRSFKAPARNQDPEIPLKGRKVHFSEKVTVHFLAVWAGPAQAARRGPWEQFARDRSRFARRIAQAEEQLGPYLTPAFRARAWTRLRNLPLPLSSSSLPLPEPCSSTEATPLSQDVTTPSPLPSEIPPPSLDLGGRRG

Broadly, the inhibition is the relative decrease from the control value, in per cent. As for `O=[N+]([O-])c1nn(-c2ccc3c(c2)OCCO3)n(O)c1=Nc1ccc(Cl)cc1`, the inhibition in assay [1] turned out to be 48.4%; in assay [2], 73.7%; in assay [3] it was 13.6%; in assay [4] it was 8.03%.
For `NS(=O)(=O)c1ccc(CCNc2nn3c(-c4ccc(F)c(Cl)c4)cnc3s2)cc1`, in that order: 66.9%, 74.3%, 28.6% and 14.8%.
The corresponding values for `COc1cc(C(=O)N/N=C(\c2ccccc2)c2ccccn2)cc(OC)c1OC` are 72.6%, 74.9%, 72.1% and 63.3%.
`CN(C)c1ccc(NC(=S)c2ccccn2)cc1`: the inhibition in assay [1] was 93.1%; in assay [2] it was 85.4%; in assay [3], 94.4%; in assay [4] it was 96.1%.
For `COc1cccc2nc3c(C(=O)NCCN(C)C)cccc3cc12`, in that order: 98.9%, 101%, 98% and 95.2%.
For `NC(Cc1ccc(F)cc1)c1csc(Nc2cc(Oc3ccccc3)ncn2)n1` (configuration not stated), in that order: 102%, 101%, 95.3% and 94.1%.
Consider `CN(C)c1ccc(/C=C/c2nc3ccccc3s2)cc1`, for which the inhibition in assay [1] was 94.8%; in assay [2], 89.3%; in assay [3], 96.6%; in assay [4] it was 94.9%.
With `COC1CC(C)C(OC)c2cc(O)cc(c2O)NC(=O)C(C)=CC=CC(C)C(OC(N)=O)C(C)=CC(C)C1OC` (configuration not stated), the inhibition is 94% in assay [1], 100% in assay [2], 97.1% in assay [3] and 98.6% in assay [4].
For `CCc1ccc(/C=C2\SC(=S)N(CCCC(=O)NC3=NCCS3)C2=O)cc1`, in that order: 96%, 77.5%, 0.087% and 7.65%.
For `Cc1cc(C2=NNC(=NC3CC3)SC2)c(C)n1-c1ccccc1F`, the inhibition in assay [1] was 98%; in assay [2] it was 102%; in assay [3], 96.9%; in assay [4], 97.5%.
For `O=C(O)c1ccc(N/N=C/c2ccc3nccnc3c2)cc1`, in that order: 101%, 102%, 58.2% and 45.3%.
The corresponding values for `COc1ccc(-c2cc3nc(C)n(N)c(=O)c3s2)cc1` are 99.2%, 102%, 99% and 98.9%.
On to `Cc1ccc(-n2c(N)c(C(=O)Nc3c(C)n(C)n(-c4ccccc4)c3=O)c3nc4ccccc4nc32)cc1`, for which the inhibition in assay [1] worked out at 52.5%; in assay [2] it was 62.7%; in assay [3] it was 89.4%; in assay [4], 83.7%.
The corresponding values for `Cc1ccsc1/C=N/Nc1cccc(C(=O)O)c1` are 98.1%, 88.9%, 51.5% and 42.9%.
As to `CCCCCCCNC(=O)C1(CC2CC(c3cccc(Br)c3)=NO2)CCNCC1` (configuration not stated), the inhibition in assay [1] is 99.6%; in assay [2], 101%; in assay [3] it was 99.7%; in assay [4], 99.2%. Besides, the activity in assay [5] is 60.5%; in assay [6] it was 98.4%.
On to `COc1cccc(OC)c1C(=O)Nc1cc(C)nn1-c1nc2ccccc2[nH]1`, for which the inhibition is 37.6% in assay [1]; 65.1% in assay [2]; 2.09% in assay [3]; 12.6% in assay [4]; 111% in assay [7]; 101% in assay [8].
For the compound `O=C(Nc1nc2cc3c(cc2s1)OCCO3)C1=COCCO1`, the inhibition in assay [1] turned out to be 99.1%; in assay [2], 98%; in assay [3], 95.3%; in assay [4], 97%.
Turning to `Cc1ccc(-c2nc(-c3ccccn3)no2)cc1`, the inhibition came out at 99.3% in assay [1], 96% in assay [2], 100% in assay [3] and 99.7% in assay [4]. The activity in assay [5] came out at 96.8%; in assay [6] it was 96.3%.
Regarding `O=C(O)c1cccc(COc2ccccc2Cl)c1`, the inhibition turned out to be 96.7% in assay [1], 87.5% in assay [2], 97% in assay [3] and 72.1% in assay [4].

Values taken from PubChem BioAssay.
